# Source: PubChem BioAssay (EPA / NIEHS)
# Inconclusive results are not listed. Activity calls are given as the source filed them. How the source made its calls: active means hit-call score of the fitted dose curve at least 0.9, where 1 is the maximum; inconclusive means response in the unintended direction; inactive means score below 0.9.
# Target: Cellular tumor antigen p53 (Homo sapiens) (UniProt P04637)
# Experiment: TOX21_p53_BLA_p2_ratio: Tox21 HCT-116 p53 Agonism Beta-lactamase Assay, Ratio, Phase 2 (AID 2283592)
# How it was run: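 DMSO-normalized, positive-direction endpoint derived from the 460 nm/530 nm FRET ratio in HCT116 p53 beta-lactamase reporter cells exposed 16 h at 37C and loaded with CCF4-AM for 2 h.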
# Sequence of Cellular tumor antigen p53 (Homo sapiens) (P04637 whole entry, looked up): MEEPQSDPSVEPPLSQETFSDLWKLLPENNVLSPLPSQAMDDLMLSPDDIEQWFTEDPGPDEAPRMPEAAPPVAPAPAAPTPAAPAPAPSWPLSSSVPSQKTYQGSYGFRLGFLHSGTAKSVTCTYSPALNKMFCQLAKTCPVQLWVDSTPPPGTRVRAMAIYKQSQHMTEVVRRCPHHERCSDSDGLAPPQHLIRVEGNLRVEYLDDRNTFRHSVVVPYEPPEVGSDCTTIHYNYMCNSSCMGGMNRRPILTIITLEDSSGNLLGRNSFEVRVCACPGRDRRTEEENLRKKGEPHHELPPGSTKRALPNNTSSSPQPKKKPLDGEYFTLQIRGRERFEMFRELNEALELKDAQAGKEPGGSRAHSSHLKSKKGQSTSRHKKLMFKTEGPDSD
row,SMILES,outcome
1,CC(N)CN (configuration not stated),inactive
2,Cc1scc2c1N(C(=O)CN1CCN(C)CC1)c1ccccc1NC2=O,inactive
3,CCN1CCCC1CNC(=O)c1cc(S(N)(=O)=O)ccc1OC (configuration not stated),inactive
4,C[C@@H](c1ncncc1F)[C@](O)(Cn1cncn1)c1ccc(F)cc1F,inactive
5,CC(C)(C)c1nnc(NS(=O)(=O)c2ccccc2)s1,inactive
6,O=C(c1ccc(Cl)cc1)c1ccc(Cl)cc1,inactive
7,CCCCCCCC/C=C\CCCCCCCC(=O)OCCCC,inactive
8,Oc1ccc(C(O)CNCCCCCCNCC(O)c2ccc(O)c(O)c2)cc1O (configuration not stated),inactive
9,O=C(Oc1ccccc1C(=O)O)c1ccccc1O,inactive
10,COCCOC(=O)CC#N,inactive
11,CC(=O)OCC(=O)[C@@]1(O)[C@H](C)C[C@H]2[C@@H]3C[C@H](F)C4=CC(=O)C=C[C@]4(C)[C@H]3[C@@H](O)C[C@@]21C,inactive
12,CC(C)(C)NSc1nc2ccccc2s1,inactive
13,N[C@@H](C(=O)N[C@@H]1C(=O)N2C(C(=O)O)=C(Cl)CC[C@H]12)c1ccccc1,inactive
14,CC(C)C(=O)OCC(C)(C)C(O)C(C)C (configuration not stated),inactive
15,C=CCCCCCC,inactive
16,CC(C)c1ccccc1C(C)C,inactive
17,COC(=O)CC[C@H](N)C(=O)O,inactive

# Test system: not listed separately
# Experiment: TOX21_p53_BLA_p3_viability: Viability Assessment in the Tox21 HCT-116 p53 Agonism Beta-lactamase Assay, Phase 3 (AID 2283593);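 further: cells exposed to compound for 16 h before reading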
# How it was run: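 Cellular ATP was quantified by CellTiter-Glo luminescence, read after 30 min at room temperature. Beforehand, HCT116 cells (4000/well) received compound 5 h post-seeding, 217-fold diluted from DMSO, then incubated 16 h at 37C.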
row,SMILES,outcome
1,CC1(C)O[C@@H]2C[C@H]3[C@@H]4CCC5=CC(=O)CC[C@]5(C)[C@@]4(F)[C@@H](O)C[C@]3(C)[C@]2(C(=O)CCl)O1,inactive
2,Cc1cccc(O)c1N,inactive
3,FC(F)(F)c1ccccc1-n1ccnc1,inactive
4,CCN(CCO)CCCC(C)Nc1ccnc2cc(Cl)ccc12 (configuration not stated),inactive
5,Cc1cccc(C)c1NC(=O)NC1=CCCN1C,inactive
6,NC(CO)C(=O)NNCc1ccc(O)c(O)c1O (configuration not stated),inactive
7,COc1cc(C(=O)N2CCCCCCC2)cc(OC)c1OC,inactive
8,CCC(C=O)CC,inactive
9,CC(=O)Nc1ccc(OCC(O)CNC(C)C)cc1 (configuration not stated),inactive
10,CCN1C(=O)c2ccccc2C1Nc1ccc(OCCN2CCCCC2)cc1 (configuration not stated),inactive
11,CN[C@@H]1CCc2[nH]c3ccc(C(N)=O)cc3c2C1,inactive
12,CC1(C)S[C@@H]2[C@H](NC(=O)[C@@H](NC(=O)N3CCNC3=O)c3ccccc3)C(=O)N2[C@H]1C(=O)O,inactive
13,CC(=O)OCC1=C(C(=O)O)N2C(=O)[C@@H](NC(=O)Cc3ccccc3)[C@H]2SC1,inactive
14,CC/C(=C(/CC)c1ccc(OP(=O)(O)O)cc1)c1ccc(OP(=O)(O)O)cc1,inactive
15,COCc1ccc(COC)cc1,inactive
16,CN(C)CCC(O)(c1ccccc1)c1ccccc1Cl (configuration not stated),inactive
17,Cc1ccccc1N1C(=O)c2cc(S(N)(=O)=O)c(Cl)cc2NC1C (configuration not stated),inactive
18,NCC1CCC(C(=O)Oc2ccc(CCC(=O)O)cc2)CC1 (configuration not stated),inactive
19,Cc1cc(N)c(S(=O)(=O)O)cc1Cl,inactive

row,SMILES,outcome
1,O=C1c2ccccc2C(=O)N1CO,inactive
2,CCCCCCOC(=O)c1cccnc1,inactive
3,CC(N)CN (configuration not stated),inactive
4,Cc1scc2c1N(C(=O)CN1CCN(C)CC1)c1ccccc1NC2=O,inactive
5,CCN1CCCC1CNC(=O)c1cc(S(N)(=O)=O)ccc1OC (configuration not stated),inactive
6,C[C@@H](c1ncncc1F)[C@](O)(Cn1cncn1)c1ccc(F)cc1F,inactive
7,CC(C)(C)c1nnc(NS(=O)(=O)c2ccccc2)s1,inactive
8,O=C(c1ccc(Cl)cc1)c1ccc(Cl)cc1,inactive
9,CCCCCCCC/C=C\CCCCCCCC(=O)OCCCC,inactive
10,Oc1ccc(C(O)CNCCCCCCNCC(O)c2ccc(O)c(O)c2)cc1O (configuration not stated),inactive
11,O=C(Oc1ccccc1C(=O)O)c1ccccc1O,inactive
12,COCCOC(=O)CC#N,inactive
13,CC(=O)OCC(=O)[C@@]1(O)[C@H](C)C[C@H]2[C@@H]3C[C@H](F)C4=CC(=O)C=C[C@]4(C)[C@H]3[C@@H](O)C[C@@]21C,inactive
14,CC(C)(C)NSc1nc2ccccc2s1,inactive
15,N[C@@H](C(=O)N[C@@H]1C(=O)N2C(C(=O)O)=C(Cl)CC[C@H]12)c1ccccc1,inactive
16,CC(C)C(=O)OCC(C)(C)C(O)C(C)C (configuration not stated),inactive
17,C=CCCCCCC,inactive
18,CC(C)c1ccccc1C(C)C,inactive
19,COC(=O)CC[C@H](N)C(=O)O,inactive

# Test system: not listed separately
# Experiment: TOX21_p53_BLA_p4_viability: Viability Assessment in the Tox21 HCT-116 p53 Agonism Beta-lactamase Assay, Phase 4 (AID 2283597);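 further: hits lower the luminescence signal meaning cytotoxicity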
# How it was run: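 In this multiplexed secondary endpoint, HCT116 cells (4000 per well, compound at 5 h, 16 h treatment) received CellTiter-Glo after the beta-lactamase read. Luminescence after 30 min RT reflects ATP, and falling signal marks cytotoxicity.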
row,SMILES,outcome
1,CC1(C)O[C@@H]2C[C@H]3[C@@H]4CCC5=CC(=O)CC[C@]5(C)[C@@]4(F)[C@@H](O)C[C@]3(C)[C@]2(C(=O)CCl)O1,inactive
2,Cc1cccc(C)c1NC(=O)NC1=CCCN1C,inactive
3,COc1cc(C(=O)N2CCCCCCC2)cc(OC)c1OC,inactive
4,CC(=O)OCC1=C(C(=O)O)N2C(=O)[C@@H](NC(=O)Cc3ccccc3)[C@H]2SC1,inactive
5,COCc1ccc(COC)cc1,inactive
6,Cc1ccccc1N1C(=O)c2cc(S(N)(=O)=O)c(Cl)cc2NC1C (configuration not stated),inactive
7,NCC1CCC(C(=O)Oc2ccc(CCC(=O)O)cc2)CC1 (configuration not stated),inactive
8,C[C@@H](c1ncncc1F)[C@](O)(Cn1cncn1)c1ccc(F)cc1F,inactive
9,O=C(c1ccc(Cl)cc1)c1ccc(Cl)cc1,inactive
10,O=C(Oc1ccccc1C(=O)O)c1ccccc1O,inactive
11,CC(=O)OCC(=O)[C@@]1(O)[C@H](C)C[C@H]2[C@@H]3C[C@H](F)C4=CC(=O)C=C[C@]4(C)[C@H]3[C@@H](O)C[C@@]21C,inactive
12,CC(C)(C)NSc1nc2ccccc2s1,inactive
